Growth data for 15 compounds are collected here from PubChem BioAssay (NCI).

Test systems include HCT-15 colon; HT29 colon; SNB-75 CNS; U251 CNS; PC-3 prostate; SK-MEL-5 melanoma; UACC-62 melanoma; LOX IMVI melanoma; SK-MEL-28 melanoma.
Assay in all cases: NCI-60 one-dose screen, 48 h (100 = growth as untreated, 0 = no growth, -100 = all killed)
Holding throughout (settings): 10 µM unless noted

About 83,000 compounds went through this panel and 20% of them were active in at least one assay; those are over-represented in the sample as a whole.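 A percent growth of 40 corresponds to 60% growth inhibition; 0 means no net growth; -100 means all cells died. Active threshold: below 10.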 Unmarked numbers belong to inactive results. Calls of active or inactive are those of the source.

Consider `O=C1Nc2c(ccc(Cl)c2Cl)/C1=C/c1cc(Br)c(O)c(Br)c1`, for which the growth is 52.4% with HCT-15 colon; 56.6% in the assay with HT29 colon; 70.2% in the assay on SNB-75 CNS; 66.2% in the assay on U251 CNS; 59.4% in the assay on PC-3 prostate; 23.2% in the assay with SK-MEL-5 melanoma. Moreover, the growth with UACC-62 melanoma was 26.1%; in the assay on LOX IMVI melanoma, 59.6%; in the assay on SK-MEL-28 melanoma, 58.3%.

As for `O=C1C=CC(=O)N1c1ccc(Cc2ccc(N3C(=O)C=CC3=O)cc2)cc1`, the growth with HCT-15 colon is 91.1%; in the assay on HT29 colon, 133%; in the assay with SNB-75 CNS it was 164%; with U251 CNS it was 96.8%; with PC-3 prostate, 91.2%; with SK-MEL-5 melanoma, 96.3%. The values for the growth with UACC-62 melanoma, with LOX IMVI melanoma and in the assay with SK-MEL-28 melanoma were 83.7%, 96.1% and 120%, respectively.

In the case of `O=C(O)c1cccnc1Br`, the growth in the assay on HCT-15 colon is 97.6%; with HT29 colon it was 109%; in the assay with SNB-75 CNS it was 86.2%; in the assay on U251 CNS, 97.9%; with PC-3 prostate, 108%; in the assay on SK-MEL-5 melanoma, 109%. In addition, the growth in the assay on UACC-62 melanoma was 96%; in the assay with LOX IMVI melanoma, 96.6%; in the assay with SK-MEL-28 melanoma, 112%.

As for `O=c1c2c3c(sc2n2c(CCl)nnc2n1Cc1ccccc1)CCCC3`, the growth was -89.4% (active) with HCT-15 colon; -100% (active) in the assay on HT29 colon; -61.3% (active) in the assay on SNB-75 CNS; -99.2% (active) in the assay with U251 CNS; -100% (active) in the assay with PC-3 prostate; -96.1% (active) in the assay on SK-MEL-5 melanoma. Further, the growth with UACC-62 melanoma is -72.8% (active); in the assay on LOX IMVI melanoma it was -100% (active); with SK-MEL-28 melanoma, -100% (active).

Turning to `O=C(Cc1ccccc1)c1ccc(Cl)cc1`, the growth in the assay with HCT-15 colon was 97.1%; with HT29 colon it was 115%; in the assay with SNB-75 CNS it was 95.9%; in the assay on U251 CNS, 99.5%; with PC-3 prostate it was 116%; in the assay on SK-MEL-5 melanoma, 103%. For the same compound, the figures for the growth in the assay with UACC-62 melanoma, in the assay on LOX IMVI melanoma and in the assay with SK-MEL-28 melanoma were 93.2%, 102% and 114%, respectively.

Consider `O=C(/C=C\c1cccc([N+](=O)[O-])c1)c1ccccc1`, for which the growth is 21% with HCT-15 colon; 4.18% (active) with HT29 colon; 77.6% in the assay with SNB-75 CNS; 31.1% in the assay on U251 CNS; 40.7% in the assay on PC-3 prostate; 76.3% in the assay on SK-MEL-5 melanoma. Also, the growth was 71.9% with UACC-62 melanoma, 3.66% (active) with LOX IMVI melanoma and 5.24% (active) in the assay with SK-MEL-28 melanoma.

For `CCN(CC)CC(O)CNc1c2ccc([N+](=O)[O-])cc2nc2cc(OC)c(OC)cc12` (stereo not given), the growth is 11.9% with HCT-15 colon; -48.7% (active) with HT29 colon; -94.6% (active) with SNB-75 CNS; -16.2% (active) in the assay on U251 CNS; -53.4% (active) with PC-3 prostate; -78.3% (active) in the assay with SK-MEL-5 melanoma. For the same compound, the values for the growth with UACC-62 melanoma, in the assay on LOX IMVI melanoma and with SK-MEL-28 melanoma were -77.6% (active), -40.2% (active) and -11.9% (active), respectively.

On to `OC(c1cc(-c2ccccc2)nc2ccc(Cl)cc12)C1CCCCN1` (stereo not given), for which the growth in the assay on HCT-15 colon was -12.3% (active); in the assay on HT29 colon it was -3.87% (active); in the assay on SNB-75 CNS, 61.9%; in the assay on U251 CNS, 21.5%; with PC-3 prostate, 49.4%; in the assay on SK-MEL-5 melanoma, -5.63% (active). Further, the figures for the growth with UACC-62 melanoma, in the assay on LOX IMVI melanoma and with SK-MEL-28 melanoma were -31.2% (active), -83.2% (active) and -76.9% (active), respectively.

`CCCCNP1(NCCCC)=NP(NCCCC)(NCCCC)=NP(NCCCC)(NCCCC)=NP(NCCCC)(NCCCC)=N1`: the growth was 99.3% with HCT-15 colon; 11.9% with HT29 colon; 8.44% (active) in the assay on SNB-75 CNS; 11% in the assay on U251 CNS; -6.45% (active) in the assay on PC-3 prostate; -93.8% (active) in the assay with SK-MEL-5 melanoma. The values for the growth in the assay on UACC-62 melanoma, in the assay on LOX IMVI melanoma and in the assay with SK-MEL-28 melanoma were 20.3%, 1.62% (active) and 37.4%, respectively.

As for `Cn1c2ccccc2c2c3c(c4c5ccccc5n(CCCCCC#N)c4c21)C(=O)N(O)C3=O`, the growth with HCT-15 colon is 13.9%; in the assay with HT29 colon, 4.37% (active); with SNB-75 CNS, 17.2%; with U251 CNS, 12.8%; with PC-3 prostate it was 24.3%; in the assay on SK-MEL-5 melanoma, -80.3% (active). The growth with UACC-62 melanoma is -18.5% (active); with LOX IMVI melanoma, -66.7% (active); with SK-MEL-28 melanoma, 6.74% (active).

With `COC(=S)SCN(CSC(=S)OC)c1ccc(Cl)cc1`, the growth in the assay on HCT-15 colon was 86.3%; in the assay on HT29 colon, 102%; in the assay with SNB-75 CNS, 58.9%; in the assay with U251 CNS, 90.9%; in the assay with PC-3 prostate, 99.3%; in the assay with SK-MEL-5 melanoma, 83.6%. Besides, the growth in the assay with UACC-62 melanoma was 58%; with LOX IMVI melanoma it was 73.4%; with SK-MEL-28 melanoma, 102%.

For the compound `CCNS(=O)(=O)c1ncnc2nc[nH]c12`, the growth with HCT-15 colon was 94.3%; with HT29 colon, 114%; in the assay with SNB-75 CNS, 122%; in the assay on U251 CNS it was -14% (active); in the assay with PC-3 prostate it was 85.2%; with SK-MEL-5 melanoma, 113%. Besides, the growth was 94.7% in the assay on UACC-62 melanoma, 22% with LOX IMVI melanoma and 143% with SK-MEL-28 melanoma.

Take `O=C(CNC1C2CC3CC(C2)CC1C3)Sc1nnc2sc3ccccc3n12` (stereo not given): the growth in the assay with HCT-15 colon is 105%; in the assay on HT29 colon, 106%; in the assay on SNB-75 CNS, 76.5%; in the assay with U251 CNS, 104%; in the assay on PC-3 prostate it was 77.4%; in the assay with SK-MEL-5 melanoma, 93.9%. Further, the growth in the assay on UACC-62 melanoma was 88.2%; in the assay with LOX IMVI melanoma, 94.5%; in the assay on SK-MEL-28 melanoma, 112%.

With `CCOC(=O)c1c2ncccc2n2c(=O)n(-c3ccc(Cl)cc3)nnc12`, the growth is 96.6% in the assay on HCT-15 colon; 108% in the assay on HT29 colon; 86.7% in the assay with SNB-75 CNS; 95.1% with U251 CNS; 95.6% with PC-3 prostate; 85.8% with SK-MEL-5 melanoma. Further, the growth with UACC-62 melanoma is 46.6%; in the assay on LOX IMVI melanoma, 41.1%; in the assay with SK-MEL-28 melanoma it was 115%.

As to `CCN1CCN(Cc2ccc(NC(=O)Nc3nc4ccc(Oc5ccnc(C(=O)NC)c5)cc4s3)cc2C(F)(F)F)CC1`, the growth in the assay with HCT-15 colon was -55.8% (active); with HT29 colon it was 1.79% (active); with SNB-75 CNS, -87.4% (active); in the assay with U251 CNS, -60.8% (active); in the assay with PC-3 prostate, -63.3% (active); in the assay on SK-MEL-5 melanoma, 19.8%. For the same compound, the growth was -92.7% (active) in the assay with UACC-62 melanoma, -78.9% (active) in the assay with LOX IMVI melanoma and -85.2% (active) in the assay on SK-MEL-28 melanoma.
